Source: PubChem BioAssay
In the library only some 3% were active in any assay of this set; here they are far more common.
PAFAH1B2 inh = inhibitors of human PAFAH1B2; AID 492953; inhibition, % at 3.39 µM; actives 1.2% (n = 340,000); recombinant PAFAH1B2, FP-rhodamine activity probe, fluorescence polarization;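 active = inhibition above the mean of all tested compounds plus 3 SD, cut at about 24% in these data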;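 also: 0% = enzyme with DMSO and 100% = wells lacking PAFAH1B2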
PAFAH2 inh = PAFAH2 (human) inhibition; inhibition, % at 3.39 µM; recombinant PAFAH2, FP-rhodamine activity probe, fluorescence polarization; actives 0.99% (n = 340,000); Q99487;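 active = inhibition above the mean over all tested compounds plus 3 SD, cut at about 30% in these data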;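 also: inhibitors block probe labeling of enzyme so polarization drops; 0% = enzyme with DMSO and 100% = wells lacking PAFAH2 protein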
PP5 inh = inhibitors of human protein phosphatase 5 (PP5); actives 0.18% (n = 320,000); P53041; purified PP5c, OMFP substrate fluorescence; AID 1987; inhibition, % at 6.7 µM;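 active = inhibition above the campaign's mean inhibition across all tested compounds plus 3 SD, cut at about 9.5% in these data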;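 also: 0% = DMSO only and 100% = 100 µM cantharidin control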
CTSL1 counter = cathepsin L1 inhibition, PFM18AAP counter-screen; actives 0.49% (n = 300,000); inhibition, % at 5.96 µM; recombinant F. hepatica cathepsin L1, Z-Leu-Arg-MCA fluorescence;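 active = inhibition above the mean of all tested compounds plus 3 SD, set per screening campaign, cut at about 17% in these data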;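 also: 0% = plate median of test compound wells and 100% = 1 µM Z-Phe-Ala-diazomethylketone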
PAFAH1B3 FP inh = PAFAH1B3 (human) inhibition. recombinant PAFAH1B3, FP-rhodamine probe, fluorescence polarization. inhibition, % at 3.39 µM. actives 0.28% (n = 340,000). AID 492972;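 active = inhibition above the screen-wide average of all tested compounds plus 3 SD, cut at about 25% in these data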;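 also: 0% = enzyme with DMSO only and 100% = wells lacking PAFAH1B3 protein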
pPAFAH FP inh = pPAFAH (human) enzyme inhibition | Q13093 | recombinant pPAFAH, FP-rhodamine probe fluorescence polarization | inhibition, % at 3.39 µM | actives 1.5% (n = 330,000) | AID 463082;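 active = inhibition above the mean inhibition across the screen plus 3 SD, cut at about 25% in these data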;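 also: inhibitors block binding of the rhodamine activity-based probe so polarization drops; 0% = enzyme with DMSO and 100% = wells lacking pPAFAH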
Target sequence (Q13093 whole entry, looked up): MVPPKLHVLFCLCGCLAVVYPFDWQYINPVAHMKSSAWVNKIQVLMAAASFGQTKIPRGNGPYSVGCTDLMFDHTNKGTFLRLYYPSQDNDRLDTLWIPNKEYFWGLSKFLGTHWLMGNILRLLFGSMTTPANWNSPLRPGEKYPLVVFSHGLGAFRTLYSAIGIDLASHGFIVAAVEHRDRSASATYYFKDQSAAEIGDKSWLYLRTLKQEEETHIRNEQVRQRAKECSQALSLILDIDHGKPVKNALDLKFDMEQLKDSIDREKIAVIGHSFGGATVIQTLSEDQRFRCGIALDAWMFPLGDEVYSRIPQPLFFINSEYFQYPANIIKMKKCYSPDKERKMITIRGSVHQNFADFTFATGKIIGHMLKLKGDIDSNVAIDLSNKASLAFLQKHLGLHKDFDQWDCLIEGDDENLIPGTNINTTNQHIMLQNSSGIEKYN
pPAFAH confirm = pPAFAH (human) inhibition, confirmed; shares compounds with pPAFAH FP inh; AID 463230; inhibition, % at 3.39 µM; actives 72% (n = 2,300); recombinant pPAFAH, FP-Rh probe fluorescence polarization;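 active = mean inhibition of the triplicate above the hit cutoff set for the earlier primary screen, cut at about 25% in these data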;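 also: 0% = enzyme with DMSO and 100% = wells lacking pPAFAH enzyme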
* = called active by the depositor; . = no result given; ! = not confirmed by another sample.

SMILES	PAFAH1B2 inh	PAFAH2 inh	PP5 inh	CTSL1 counter	PAFAH1B3 FP inh	pPAFAH FP inh	pPAFAH confirm
N=C1/C(=C\c2ccc(-c3cccc(C(=O)O)c3)o2)C(=O)N=C2SC=C(c3ccccc3)N12	31*	35*	1	6	29*	55*	49*
CC(=O)c1ccc(NC(=O)CSc2nnc(-c3ccco3)c(-c3ccco3)n2)cc1	2	27	2	8	17	46*	15
CCc1ccc(/C=C/C(=O)c2cc(Br)ccc(=O)c2O)cc1	19	34*	5	-5	1	70*	43*
COc1ccc([C@H]2CC(=O)C=C(c3c(OC)cccc3OC)C2)cc1	-2	-3	4	.	7	-1	.
CC(C)N(C(=O)[C@H]1C[C@H](CC(=O)NCC23CC4CC(CC(C4)C2)C3)C(=O)N2CCc3c([nH]c4cc(CCC(=O)N(C)C)ccc34)[C@]12C)C(C)C	5	-3	.	.	5	45*	33*
O=C(O)c1ccc(Cl)c(S(=O)(=O)N(Cc2ccccc2)c2ccccc2)c1	22	13	0	0	-5	0	.
CCCCC/C=C\C/C=C\C/C=C\CCCCC(=O)O	-1	10	5	34*	4	38*	17
O=C(NCC1CCCO1)c1cccc(S(=O)(=O)N2CCCCC2)c1 (configuration not stated)	-3	1	.	.	-4	.	.
Cc1ccc(C(=O)NNC(=O)c2n[nH]c(=O)c3ccccc23)cc1C	4	3	-2	.	7	-2	.
CCOP(=O)(OCC)c1nc(-c2cccc3ccccc23)oc1NCCc1ccc(OC)cc1	-1	6	4	3	7	38*	44*
O=C(CSc1cn[nH]n1)Nc1ccccc1C(=O)O	-3	12	-1	-1	-3	-2	.
CCN=c1scc(C)n1/N=C/c1cc(Br)c(O)c(Br)c1	14	19	-2	6	20	41*	25*
CC1CCCCC1NC(=O)C1CCCN(S(=O)(=O)c2ccc(-n3cnnn3)cc2)C1 (configuration not stated)	-1	6	-2	-3	-8	3	.
CC1(C)Cc2ccccc2C(=NCC(=O)O)N1	3	-6	3	-3	10	35*	2
Cc1cc(SCC(=O)c2ccc(O)c(O)c2)n2nc(C)c(-c3ccccc3)c2n1	-1	17	-1	-1	13	72*	88*
CN(C(=O)c1cccnc1)c1nnc(-c2cnccn2)s1	2	3	2	0	-3	5	.
Cn1ccsc1=NC(=O)c1cc(S(=O)(=O)N2CCOCC2)ccc1F	0	9	1	-3	2	3	.
CCOc1ccc(NC2=CC(=O)CCC2)cc1	4	-6	-3	-4	10	2	.
C[C@H]1COC2=C1C(=O)C(=O)c1c2ccc2c1CCCC2(C)C	18	41*	6	14	28*	80*	74*
CCCCCCSc1ccc(-c2nc3ccc(C)cn3c2NCc2ccccc2)cc1	3	9	0	3	-1	17	.
O=C(/C=C/c1ccco1)OCC(=O)c1ccc(OC(F)F)cc1	2	3	3	.	6	55*	8
Cc1ccc(C)n1Cc1ccc(C(=O)O)cc1	8	22	2	-6	4	47*	62*
COc1cc(C[C@@H](CO)[C@H](CO)Cc2ccc(O)c(OC)c2)ccc1O	.	.	-1	1	.	-1	.
COc1cccc2cc(C(C)N(CCCN3CCOCC3)C(=S)Nc3ccc(C)c(C)c3)oc12 (configuration not stated)	7	3	4	2	2	22	.
Cc1cccc(NC(=O)C(C)Sc2nc3nc(C)cc(C)n3n2)c1 (configuration not stated)	-1	-4	.	.	2	5	.
COc1cc(C(=O)NCCC(=O)NC2CCCCC2)cc(OC)c1OC	2	13	2	-1	0	47*	3
